# In the library only some 1.3% were active in any assay of this set; here they are far more common.
# S1P4 antag: S1P4 receptor antagonists, primary screen, cell-based | 0.26% of 220,000 active | inhibition, % at 4.98 µM | S1P4-expressing cells, antagonist mode, reporter read-out; in the data active means inhibition above about 29%
# S1P4 ag: S1P4 receptor agonists, primary screen, cell-based. S1P4-expressing cell line, agonist reporter assay. activation, % at 4.98 µM. 0.35% of 220,000 active. AID 1509, 2009; in the data active means activation above about 11%
# PERK inhibitor: block of dimerizer-induced PERK translation repression, primary screen, PERK inhibitor project, CHO PERK-DD cells, SEAP luminescence, HTS; 0.17% of 220,000 active; inhibition, % at 5.6 µM; CHO PERK-DD fusion, SEAP luminescence translation reporter; Eukaryotic translation initiation factor 2-alpha kinase 3 (Homo sapiens), Q9NZJ5; AID 1416, 2008;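 active means inhibition above the mean inhibition of all tested compounds plus 3 SD, set separately per screening campaign, cut at about 2.9% in these data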;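 further: PERK kinase domain activated by AP20187 dimerizer at 100 nM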
# Target sequence (Q9NZJ5 whole entry, looked up, the tested form may be a part): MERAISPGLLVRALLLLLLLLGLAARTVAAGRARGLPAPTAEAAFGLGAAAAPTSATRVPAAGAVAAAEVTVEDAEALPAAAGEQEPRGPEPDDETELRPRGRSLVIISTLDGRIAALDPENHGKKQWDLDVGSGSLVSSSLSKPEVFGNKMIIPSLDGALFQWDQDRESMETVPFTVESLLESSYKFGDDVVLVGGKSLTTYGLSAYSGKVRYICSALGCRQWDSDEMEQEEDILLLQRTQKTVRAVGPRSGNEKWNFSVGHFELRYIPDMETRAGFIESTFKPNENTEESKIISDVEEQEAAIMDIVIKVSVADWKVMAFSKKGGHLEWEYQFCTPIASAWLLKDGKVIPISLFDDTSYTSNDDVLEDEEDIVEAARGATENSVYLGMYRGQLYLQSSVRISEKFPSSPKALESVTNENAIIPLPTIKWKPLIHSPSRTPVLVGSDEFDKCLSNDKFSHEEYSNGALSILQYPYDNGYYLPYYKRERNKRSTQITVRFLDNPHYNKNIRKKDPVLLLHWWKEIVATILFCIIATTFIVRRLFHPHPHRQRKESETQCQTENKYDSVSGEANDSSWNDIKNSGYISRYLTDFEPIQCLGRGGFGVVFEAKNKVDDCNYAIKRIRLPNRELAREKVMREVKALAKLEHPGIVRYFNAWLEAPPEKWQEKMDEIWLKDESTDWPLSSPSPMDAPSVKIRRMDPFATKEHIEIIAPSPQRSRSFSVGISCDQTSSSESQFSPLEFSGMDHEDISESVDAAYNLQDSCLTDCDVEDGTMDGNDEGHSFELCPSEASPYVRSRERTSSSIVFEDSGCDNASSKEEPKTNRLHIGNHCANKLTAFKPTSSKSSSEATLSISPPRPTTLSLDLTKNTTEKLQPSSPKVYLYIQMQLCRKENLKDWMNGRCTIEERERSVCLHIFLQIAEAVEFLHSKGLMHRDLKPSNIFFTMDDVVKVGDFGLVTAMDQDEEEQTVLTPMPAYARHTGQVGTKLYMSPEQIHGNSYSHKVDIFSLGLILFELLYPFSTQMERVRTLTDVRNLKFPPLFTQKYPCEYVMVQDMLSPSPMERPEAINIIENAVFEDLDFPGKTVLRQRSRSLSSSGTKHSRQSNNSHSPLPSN
# m-calpain inh: inhibitors of pig calpain II, primary screen, biochemical, fluorogenic peptide substrate, 1536-well; purified calpain II, 30 min; inhibition, % at 16 µM; 0.37% of 220,000 active;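 active means inhibition above about 50%, limit read from the data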
# S1P3 antag: S1P3 receptor antagonists, primary screen, cell-based; inhibition, % at 4.98 µM; 0.27% of 170,000 active; Sphingosine 1-phosphate receptor 3 (Homo sapiens), Q99500; CHO S1P3 NFAT-BLA reporter, FRET fluorescence, antagonist mode;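 active means inhibition above the plate cutoff, the mean inhibition of test wells on that plate plus 3 SD, cut at about 28% in these data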;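 further: cells challenged with S1P at its EC80 of 0.8 µM; blue over green emission ratio from cleaved BLA substrate after 4 h stimulation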
# Hits are given with their value; n = inactive; x = not tested or not shown.
SMILES,S1P4 antag,S1P4 ag,PERK inhibitor,m-calpain inh,S1P3 antag
CC(C)COc1ccc(CSCCNC(=S)Nc2ccccc2)cc1,n,n,n,65,x
COc1ccc(-c2cc(C(=O)Nc3c(C)nn(Cc4ccccc4)c3C)no2)cc1,n,n,n,n,x
NS(=O)(=O)c1ccc(NC(=S)NCc2ccc(Cl)cc2)cc1,n,n,n,56,x
CC(NC(=O)c1cnc2n(c1=O)CCS2)c1ccccc1 (stereo not drawn),n,n,n,n,n
CC(=O)c1ccc(NC(=O)CSc2nc(N)c3cc4c(nc3n2)CCCC4)cc1,n,n,n,n,n
O=S(=O)(c1ccc2ccccc2c1)N1C=CC(C(F)(F)F)=NCC1,n,n,n,n,x
O=C(c1c[nH]c(C(=O)N2CCN(c3ccccc3F)CC2)c1)c1cccc(Cl)c1Cl,n,n,n,n,n
COc1ccc(C(=O)C(OC(=O)c2ccc(C)c(NC(C)=O)c2)c2ccccc2)cc1 (stereo not drawn),n,n,n,n,x
Cc1ccc(C(=O)NCC#N)cc1,n,n,n,n,n
O=C(/C=C1\C(=O)Nc2ccccc21)/C=C1\C(=O)Nc2ccccc21,46,n,n,n,n
O=C(O)c1cccnc1SCc1cn2cc(Cl)ccc2n1,n,n,3.0,n,n
COc1cc(NS(=O)(=O)c2ccc(NC(=S)NC(=O)c3sc4ccccc4c3Cl)cc2)nc(OC)n1,n,n,n,58.1,n
CCCN(C#N)c1nc(NCC)nc(NC(C)C)n1,n,n,n,52.2,n
O=[N+]([O-])c1ccc(OCC(O)CN2CCN(c3ccccc3F)CC2)cc1 (stereo not drawn),n,n,n,57.3,n
Cc1ccc(C(=O)O)cc1N1C(=O)c2cccc3cc(Br)cc(c23)C1=O,n,n,n,65.6,x
O=C(CNC1CCN(Cc2ccccc2)CC1)Nc1ccc(S(=O)(=O)N2CCCCC2)cc1,n,n,n,n,n
N#CC(c1ccncc1)(c1ncc(C(F)(F)F)cc1Cl)N1CCOCC1 (stereo not drawn),n,n,n,69,n
CCOC(=O)C1CCN(Cc2cn(C)nc2-c2ccc(Oc3ccccc3)cc2)CC1,n,n,n,n,n
CC(=O)NC(C)C(c1cccs1)N1CCN(c2ccccc2)CC1 (stereo not drawn),n,n,n,n,63.6
CC(C)c1nc2scc(-c3ccc(Cl)cc3)c2c(=O)n1N,n,n,n,n,n
CC12c3ccccc3C(c3ccccc31)C1C(=O)N(c3cccnc3)C(=O)C12 (stereo not drawn),n,n,n,n,n
CC(=O)Nc1nc(C)c(CCCOc2ccc([N+](=O)[O-])cc2)c(=O)[nH]1,n,n,n,n,n
CCOc1ccccc1Nc1nnc(C)c(=O)[nH]1,n,n,n,n,x
O=C(O)CCNC(=O)CCCn1nnc2ccccc2c1=O,n,n,n,n,n
COCCCNc1nc2nonc2nc1N1CCC(C(C)N2CCOCC2)CC1 (stereo not drawn),n,n,n,n,n
SMILES,S1P4 antag,S1P4 ag,PERK inhibitor,m-calpain inh,S1P3 antag
CCN(CC)S(=O)(=O)c1cc(NS(=O)(=O)c2ccccc2)ccc1C,n,n,n,56,n
Cc1ccc(-c2noc(CN(C(=O)CCCCCN3C(=O)c4ccccc4C3=O)C(C)C)n2)cc1,n,n,n,54.5,n
COc1ccc(CC(=O)O/N=C(\N)c2ccccn2)cc1,n,n,3.1,n,n
O=C(Cn1cnc2ccccc2c1=O)Nc1ccc2c(c1)OCO2,n,n,n,n,n
COC(=O)[C@@]1(Cc2ccc(OC)cc2)[C@@H]2C(=CC(=O)[C@H]2CC(=O)C(=O)N(C)C)CN1C(=O)c1ccccc1,n,n,n,n,n
Cc1[nH]c2ccccc2c1Cc1nnc(SCC(N)=O)o1,n,n,n,n,82
COc1ccc(C(=O)NC(=S)Nc2nc(C)cc(C)n2)cc1Br,n,n,n,n,n
O=C(Nc1nc(=O)[nH]s1)c1ccccc1,n,n,n,57.0,n
COc1cc(NS(=O)(=O)c2ccc(NC(=S)NC(=O)c3sc4cc(F)ccc4c3Cl)cc2)nc(OC)n1,n,n,n,n,n
Cc1cc(Br)ccc1OCCCCN1CCCCC1,n,n,n,n,n
Cc1cccc(NC2=C/C(=N/S(=O)(=O)c3cccs3)c3ccccc3C2=O)c1,n,n,n,n,n
O=C(Nc1cccc(-c2nc3cccnc3s2)c1)C1c2ccccc2Oc2ccccc21,n,n,n,55,n
CCc1cccc(C)c1NC(=O)CSc1nnc(-c2cc3cc(Br)ccc3o2)n1CC,n,n,n,55.4,n
CCOC(=O)C1CCCN(c2c(NCCCN(C)c3ccccc3)c(=O)c2=O)C1 (stereo not drawn),n,n,n,100,n
CCc1nc2ccccc2c(C(=O)OCC(=O)NC(=O)c2cccn2C)c1C,n,n,n,n,n
CN1C=C(C(F)(F)F)C=C/C1=C(\C#N)c1nnc2n1CCCCC2,n,n,3.1,n,n
O=C1NCC(COc2cccc3ccccc23)O1 (stereo not drawn),n,n,3.1,n,n
COc1cccc(-n2nnnc2SCC(=O)Nc2ccc(C(C)=O)cc2)c1,n,n,n,n,x
Cc1nc(OCc2c(C)noc2C)c2ccccc2n1,n,n,n,n,n
CCOC(=O)Cc1nnc(NC(=O)CSc2ncc(-c3ccccc3)nn2)s1,n,n,n,n,n
Cc1ccc(-n2nnnc2-c2ccco2)cc1,n,n,n,n,x
COc1ccc(N2CC(C(=O)OCC(=O)NCc3ccccc3)CC2=O)cc1 (stereo not drawn),n,n,n,n,x
CCN(/N=C/c1ccc(Cl)cc1)c1cc(=O)n(C)c(=O)[nH]1,n,n,n,n,n
COc1ccc(OC)c(S(=O)(=O)n2nnc3ccccc32)c1,n,n,n,n,n
O=C1c2cccc(Sc3ccccc3)c2C(=O)c2c(Sc3ccccc3)cccc21,n,n,n,50,n
SMILES,S1P4 antag,S1P4 ag,PERK inhibitor,m-calpain inh,S1P3 antag
O=C(COC(=O)CCC1CCCC1)Nc1ccccc1Sc1ccccc1,n,n,2.9,n,n
Cc1ccc(N/N=C2\CCS(=O)(=O)c3sccc32)cc1,n,n,n,54,n
CCc1cc(=O)oc2c(CN3CCCC3)c(O)c(Cl)cc12,n,n,n,x,x
Cc1cccc(C)c1NC(=O)CCCN1CC(C)OC(C)C1 (stereo not drawn),n,n,3.2,n,x
O=C(/C=C/c1ccncc1)c1ccc(NC(=O)c2ccccc2F)cc1,37,n,n,n,n
CC(C)C(=O)NNc1ccc(C(F)(F)F)cn1,n,n,3.6,n,n
O=C(CSc1nc(-c2ccc(F)cc2)nc2c1Cc1ccccc1O2)Nc1ccc(C(=O)O)cc1,n,n,n,79,n
O=C(CSc1nnc(-c2ccco2)o1)c1ccc(O)cc1O,n,n,n,n,n
Cn1c(SCC(=O)Nc2cccc(C(=O)O)c2)nnc1-c1cc2cc(Br)ccc2o1,n,n,n,n,n
CC(CCc1ccccc1)NC(=O)CSc1cccc[n+]1[O-] (stereo not drawn),n,n,n,53,n
NC(=O)/C(=C/c1ccco1)C(N)=S,n,n,n,n,n
COc1cccc2[nH]c3c(N4CCCCC4)ncnc3c12,n,n,n,n,n

# High-throughput results: PubChem, several laboratories
